Laboratory results taken from PubChem BioAssay AID1159580 (chemical genetic matrix, 2015).
“And” between values parts separate entries of the source, which are not always exact repeats. Equal entries are not always repeated. About 2,000 (36%) of roughly 5,500 compounds were called active. Inconclusive results (about 18%) are left out. Rule as the data show it: active = normalized growth mostly below about 0.91 (no sharp cut-off); inconclusive = no clear call, values can overlap the other calls; inactive = mostly above about 0.92. The list shows a part of the results.

Test: chemical genetic growth profiling, strain panel (AID 1159580);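 also: tested at 20 µM; growth read once vehicle control cultures reached saturation at 30 °C; 1 = growth at the plate median or of vehicle wells; lower values mean less growth of the strain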
Conditions: S. cerevisiae deletion strains, growth OD

Measured: normalized growth

CC1CCC(NC(=O)N(CCCl)N=O)CC1 (stereo not drawn)
active: locus YAL021C, strain ccr4, hits give low values 0.899 | locus YAL026C, strain drs2, hits give low values 0.24 | locus YAL030W, strain snc1, hits give low values 0.796 | locus YBR009C, strain hhf1, hits give low values 0.244 | locus YBR023C, strain chs3, hits give low values 0.876 | locus YBR171W, strain sec66, hits give low values 0.68 | locus YBR231C, strain swc5, hits give low values 0.755 | locus YBR279W, strain paf1, hits give low values 0.863 | locus YCL011C, strain gbp2, hits give low values 0.095 | locus YCL016C, strain dcc1, hits give low values 0.703 | locus YCL061C, strain MRC1, hits give low values 0.335 | locus YCL069W, strain vba3, hits give low values 0.834 | locus YCR088W, strain abp1, hits give low values 0.182 | locus YDR001C, strain nth1, hits give low values 0.678 | locus YDR137W, strain rgp1, hits give low values 0.718 | locus YDR159W, strain sac3, hits give low values 0.852 | locus YDR334W, strain swr1, hits give low values 0.187 | locus YDR392W, strain spt3, hits give low values 0.126 | locus YDR502C, strain sam2, hits give low values 0.859 | locus YEL003W, strain gim4, hits give low values 0.0715 | locus YEL037C, strain rad23, hits give low values 0.865 | locus YEL061C, strain CIN8 (second series), hits give low values 0.339 | locus YER015W, strain faa2, hits give low values 0.593 | locus YER016W, strain bim1, hits give low values 0.895 | locus YER155C, strain BEM2 (second series), hits give low values 0.112 | locus YFR010W, strain ubp6, hits give low values 0.85 | locus YGL173C, strain kem1, hits give low values 0.895 | locus YGL227W, strain vid30, hits give low values 0.07 | locus YGL240W, strain doc1, hits give low values 0.8 | locus YGL253W, strain hxk2, hits give low values 0.771 | locus YHR013C, strain ard1, hits give low values 0.578 | locus YHR027C, strain rpn1, hits give low values 0.695 | locus YHR142W, strain chs7, hits give low values 0.476 | locus YIL125W, strain kgd1, hits give low values 0.929 | locus YJL092W, strain hpr5, hits give low values 0.644 | locus YJL095W, strain BCK1 (second series), hits give low values 0.887 | locus YJL115W, strain asf1, hits give low values 0.622 | locus YJL129C, strain trk1, hits give low values 0.196 | locus YJL164C, strain tpk1, hits give low values 0.545 | locus YJL166W, strain qcr8, hits give low values 0.427 | locus YJR043C, strain POL32, hits give low values 0.662 | locus YKL085W, strain MDH1 (second series), hits give low values 0.912 | locus YKL085W, strain MDH1, hits give low values 0.912 | locus YKR001C, strain vps1, hits give low values 0.841 | locus YKR026C, strain gcn3, hits give low values 0.225 | locus YKR091W, strain srl3, hits give low values 0.81 | locus YLL026W, hits give low values 0.289 | locus YLL041C, strain sdh2, hits give low values 0.657 | locus YLR027C, strain aat2, hits give low values 0.344 | locus YLR221C, strain rsa3, hits give low values 0.0809 | locus YLR258W, strain gsy2, hits give low values 0.728 | locus YLR262C, strain YPT6 (second series), hits give low values 0.635 | locus YLR320W, strain mms22, hits give low values 0.232 | locus YLR342W, strain FKS1, hits give low values 0.819 | locus YLR357W, strain rsc2, hits give low values 0.549 | locus YLR418C, strain cdc73, hits give low values 0.554 | locus YML120C, strain ndi1, hits give low values 0.128 | locus YMR058W, strain fet3, hits give low values 0.216 | locus YMR125W, strain sto1, hits give low values 0.0911 | locus YMR129W, hits give low values 0.0909 | locus YMR205C, strain PFK2, hits give low values 0.728 | locus YNL071W, strain lat1, hits give low values 0.0878 | locus YNL209W, strain ssb2, hits give low values 0.798 | locus YNL248C, strain rpa49, hits give low values 0.0991 | locus YNL307C, strain MCK1, hits give low values 0.89 | locus YNL322C, strain KRE1 (second series), hits give low values 0.121 | locus YOR001W, strain rrp6, hits give low values 0.084 | locus YOR070C, strain gyp1, hits give low values 0.658 | locus YOR083W, strain WHI5, hits give low values 0.598 | locus YOR106W, strain vam3, hits give low values 0.598 | locus YOR184W, strain ser1, hits give low values 0.161 | locus YOR265W, strain rbl2, hits give low values 0.894 | locus YOR270C, strain vph1, hits give low values 0.503 | locus YOR290C, strain snf2, hits give low values 0.853 | locus YPL051W, strain arl3, hits give low values 0.816 | locus YPL078C, strain atp4, hits give low values 0.878 | locus YPL106C, strain sse1, hits give low values 0.823 | locus YPL240C, strain hsp82, hits give low values 0.795 | strain wtn01, hits give low values 0.858
inactive: locus YBL061C, strain skt5, hits give low values 0.965 | locus YBR021W, strain FUR4, hits give low values 1.02 | locus YBR229C, strain ROT2, hits give low values 0.998 | locus YCL029C, strain bik1, hits give low values 1.01 | locus YDL005C, strain med2, hits give low values 0.952 | locus YDL035C, strain GPR1, hits give low values 0.946 | locus YDL040C, strain nat1, hits give low values 0.983 | locus YDL074C, strain BRE1, hits give low values 0.874 | locus YDL101C, strain DUN1, hits give low values 0.995 | locus YDL134C, strain PPH21, hits give low values 0.995 | locus YDL185W, strain tfp1, hits give low values 1.01 | locus YDL192W, strain arf1, hits give low values 1 | locus YDR069C, strain doa4, hits give low values 0.958 | locus YDR101C, strain arx1, hits give low values 0.99 | locus YDR150W, strain NUM1, hits give low values 0.998 | locus YDR162C, strain NBP2, hits give low values 0.968 | locus YDR195W, strain ref2 0.994 | locus YDR297W, strain sur2, hits give low values 0.951 | locus YDR318W, strain mcm21, hits give low values 0.979 | locus YDR335W, strain msn5, hits give low values 0.933 | locus YDR388W, hits give low values 1.01 | locus YEL061C, strain CIN8, hits give low values 0.992 | locus YER110C, hits give low values 1.01 | locus YER111C, strain swi4, hits give low values 0.961 | locus YER155C, strain BEM2, hits give low values 1 | locus YER167W, strain BCK2, hits give low values 0.938 | locus YGL078C, strain dbp3, hits give low values 0.957 | locus YGL086W, strain mad1, hits give low values 0.937 | locus YGL167C, strain pmr1, hits give low values 0.98 | locus YGL248W, strain PDE1, hits give low values 1 | locus YGR135W, strain pre9, hits give low values 0.935 | locus YGR252W, strain gcn5, hits give low values 0.993 | locus YHR030C, strain SLT2, hits give low values 0.991 and 0.89 | locus YHR079C, strain IRE1 (second series), hits give low values 1 | locus YHR079C, strain IRE1, hits give low values 0.866 | locus YHR094C, strain hxt1, hits give low values 1.01 | locus YHR129C, strain ARP1, hits give low values 0.974 | locus YHR200W, strain rpn10, hits give low values 0.982 | locus YIL066C, strain RNR3, hits give low values 0.949 | locus YIL073C, strain SPO22, hits give low values 1.02 | locus YIR030C, strain dcg1, hits give low values 0.995 | locus YJL095W, strain BCK1, hits give low values 0.928 and 0.908 | locus YJL134W, strain LCB3, hits give low values 0.997 | locus YJL154C, strain vps35, hits give low values 0.975 | locus YJL168C, strain set2, hits give low values 1.01 | locus YJL187C, strain SWE1 (second series), hits give low values 1 | locus YJR066W, strain TOR1, hits give low values 0.894 | locus YKL009W, strain mrt4, hits give low values 0.921 | locus YKL068W, hits give low values 0.983 | locus YKL160W, strain elf1, hits give low values 0.914 | locus YKL190W, strain CNB1, hits give low values 0.996 | locus YLL001W, strain dnm1, hits give low values 0.929 | locus YLR039C, strain RIC1, hits give low values 0.771 | locus YLR058C, strain SHM2, hits give low values 0.995 | locus YLR102C, strain apc9, hits give low values 1.01 | locus YLR113W, strain HOG1, hits give low values 0.902 | locus YLR262C, strain YPT6, hits give low values 0.656 | locus YLR268W, strain sec22, hits give low values 0.894 | locus YLR330W, strain CHS5, hits give low values 0.977 | locus YLR342W, strain FKS1 (second series), hits give low values 0.991 | locus YLR370C, strain arc18, hits give low values 0.913 | locus YLR371W, strain rom2, hits give low values 0.941 | locus YLR384C, strain iki3, hits give low values 0.956 | locus YML016C, strain PPZ1, hits give low values 1 | locus YML032C, strain rad52, hits give low values 1.01 | locus YML124C, strain tub3, hits give low values 1 | locus YMR078C, strain ctf18, hits give low values 1 | locus YMR223W, strain ubp8, hits give low values 0.974 | locus YMR231W, strain pep5, hits give low values 0.981 | locus YMR307W, strain GAS1, hits give low values 0.721 | locus YNL067W, strain RPL9B, hits give low values 0.926 | locus YNL153C, strain GIM3, hits give low values 0.882 | locus YNL183C, strain NPR1, hits give low values 0.9 | locus YNL233W, strain BNI4, hits give low values 0.917 | locus YNL250W, strain rad50, hits give low values 0.94 | locus YNL271C, strain bni1, hits give low values 0.93 | locus YNL298W, strain CLA4, hits give low values 0.957 | locus YNL322C, strain KRE1, hits give low values 0.985 | locus YNR049C, strain mso1, hits give low values 0.939 | locus YNR052C, strain pop2, hits give low values 1.02 | locus YOL012C, strain htz1 0.346 | locus YOL147C, strain pex11, hits give low values 1 | locus YOR061W, strain CKA2, hits give low values 1 | locus YOR069W, strain VPS5, hits give low values 0.998 | locus YOR080W, strain dia2, hits give low values 0.988 | locus YOR136W, strain idh2, hits give low values 0.992 | locus YOR144C, strain elg1, hits give low values 0.998 | locus YOR231W, strain MKK1, hits give low values 0.89 | locus YOR316C, strain cot1, hits give low values 1 | locus YPL256C, strain CLN2, hits give low values 0.855 | locus YPR119W, strain clb2, hits give low values 1 | locus YPR141C, strain kar3, hits give low values 0.979 | locus YPR163C, strain tif3, hits give low values 0.964 | locus YPR167C, strain met16, hits give low values 0.999
